MARV entry inh – qHTS for inhibitors of binding or entry into cells for Marburg Virus | Marburg virus pseudotyped entry inhibition, cell reporter | Potency, µM (titrated, usually from 37.8 µM), inactives show at the highest dose activity change, negative = inhibition, most hits filed as inhibitors | 300,000 compounds, 1.8% hits | AID 540276, 2011; calls by dose curve; tested in HEK293 cells; further: potency means the concentration at half of the fitted maximal effect
HCMV antiviral – qHTS Assay for inhibitors of the human cytomegalovirus (HCMV). HFF cells, HCMV-luciferase reporter, 72 h; stronger effect = lower value. AID 1259415, 2018. 410,000 compounds, 4.5% hits. activity change, negative = inhibition, % at 57.5 µM; in the data active means activity change below about -60%; inconclusive means no clear call, values can overlap the other calls; inactive means above about -39%
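Cell-based, HFFs, 1000 cells/well, 16 h 37C; cpds in DMSO + HCMV-luc, MOI 1 PFU/cell; 72 h 37C; OneGlo luminescence after 5 min RT; norm. to buffer vs Salinomycin 10uM.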
Lassa entry inh – qHTS for Inhibitors of binding or entry into cells for Lassa Virus | Lassa virus pseudotype entry inhibition, cell reporter | Potency, µM (highest dose often 37.9 µM), without a hit: at the top dose activity change, negative = inhibition, usual class: inhibitors | 300,000 compounds, 1.2% hits; calls by dose curve; tested in HEK293 cells; further: potency means the concentration at half of the fitted maximal effect; nearly all actives have a fitted effect of over 50% in size
VACV Venus inh – qHTS for Stage-Specific Inhibitors of Vaccinia Orthopoxvirus: Venus Reporter Primary qHTS; 330,000 compounds, 0.46% hits; Vaccinia virus Venus reporter expression, fluorescence; Potency, µM (top dose mostly 36.5 µM), without a hit: at the highest dose activity change, negative = inhibition, actives largely listed as inhibitors; calls by dose curve; tested in A549 cells; further: potency means the concentration at half of the fitted maximal effect; nearly all actives have a fitted effect of over 30% in size
FMDV antiviral – High Throughput Screening for Foot and Mouth Disease Virus Antivirals; FMDV antiviral cell-based qHTS; Potency, µM (series often up to 57.9 µM), without a hit: at the highest dose activity change, negative = inhibition, most hits filed as inhibitors; 410,000 compounds, 1.2% hits; calls by dose curve; tested in HEK293T cells; further: read-out not given here; potency means the concentration at half of the fitted maximal effect; nearly all actives have a fitted effect of over 45% in size
VACV mCherry inh – qHTS for Stage-Specific Inhibitors of Vaccinia Orthopoxvirus: mCherry Reporter Primary qHTS; Potency, µM (top dose mostly 36.5 µM), inactives show top-dose activity change, negative = inhibition, actives largely listed as inhibitors; Vaccinia virus mCherry reporter infection, fluorescence; AID 720579, 2013; 310,000 compounds, 0.63% hits; calls by dose curve; tested in A549 cells; further: potency means the concentration at half of the fitted maximal effect; nearly all actives have a fitted effect of over 35% in size
* = called active by the depositor; [ ] = another dose, or the depositor's remark. The list is not random: actives were taken first. Their share in the collection is about 6.5%. On the % scale 0 is the no-effect control and ±100 the full control effect.

What do the screens show for `O=C(N/N=C(\c1ccccc1)c1ccccn1)c1ccccc1Cl`?
MARV entry inh: inconclusive; HCMV antiviral: -113.5*; Lassa entry inh: inconclusive; VACV Venus inh: inconclusive; FMDV antiviral: inconclusive; VACV mCherry inh: 2.51µM*

What do the screens show for `COc1ccc2nc(N/C(N)=N/C(=S)Nc3cccc(C)c3)nc(C)c2c1`?
MARV entry inh: inconclusive; HCMV antiviral: -7.1; Lassa entry inh: -16.8%; VACV Venus inh: -14.1%; FMDV antiviral: -2.0%

Results for Cc1cccc(OS(=O)(=O)NC(=O)OCC2CCCN3CCCCC23)c1 (stereo unspecified) ?
MARV entry inh: -20.5%[46.1 µM]; HCMV antiviral: -13.7; Lassa entry inh: -0.4%; VACV Venus inh: -11.0%; FMDV antiviral: 31.6µM*; VACV mCherry inh: -9.3%

How did CCC1C(=O)NCCN1Cc1ccc2c(c1)CN(Cc1ccc3c(c1)OCCO3)CCO2 (stereo unspecified) do in these assays?
VACV Venus inh: -6.1%; FMDV antiviral: -3.3%; VACV mCherry inh: -8.6%

Results for COc1ccccc1-c1ccc(C(=O)N2CCC(N3CCc4ccccc4C3)CC2)c(N(C)CC2COCCO2)n1 (stereo unspecified) ?
VACV Venus inh: 11.8%; FMDV antiviral: 1.5%; VACV mCherry inh: -0.8%

Results for CC(=O)C1=C(c2ccc(Cl)c(Cl)c2)N(C(C)=O)n2c(nnc2C2CCCCC2)S1 ?
HCMV antiviral: 33.2; Lassa entry inh: 17.8%[46.1 µM]; VACV Venus inh: -10.7%; FMDV antiviral: -14.3%; VACV mCherry inh: -10.2%

How did Cc1ccc(C2(C)NC(=O)N(CC(=O)Nc3ccc(Cl)c(S(=O)(=O)N4CCCCC4)c3)C2=O)cc1 (stereo unspecified) do in these assays?
MARV entry inh: 11.2µM*; HCMV antiviral: -0.5; Lassa entry inh: -26.6%; VACV Venus inh: inconclusive; FMDV antiviral: -21.6%; VACV mCherry inh: -12.9%

How did Oc1ccc(/C=N/Nc2ncc(Br)cn2)c(O)c1 do in these assays?
MARV entry inh: inconclusive; HCMV antiviral: 124.3; Lassa entry inh: inconclusive; VACV Venus inh: inconclusive; FMDV antiviral: 10.1%; VACV mCherry inh: 2.51µM*

Results for Cc1nc(Nc2cnc(/C=C/c3cc(C(=O)Nc4cccc(C(F)(F)F)c4)ccc3C)cn2)cc(N2CCNCC2)n1 ?
VACV Venus inh: 10µM*; FMDV antiviral: -36.2%; VACV mCherry inh: inconclusive

How did CCOc1cc(C2C(C(=O)OC)=C(C)NC3=C2C(=O)c2ccccc23)ccc1OC (stereo unspecified) do in these assays?
HCMV antiviral: 18.4; Lassa entry inh: -6.2%[46.1 µM]; VACV Venus inh: -11.6%; FMDV antiviral: -13.7%; VACV mCherry inh: -17.0%

Results for COc1ccc(C(CNC(=O)c2ccc(C)c(S(=O)(=O)Nc3ccccc3OC)c2)N2CCCC2)cc1 (stereo unspecified) ?
MARV entry inh: inconclusive; HCMV antiviral: -22.5; Lassa entry inh: -19.0%[46.1 µM]; VACV Venus inh: -20.1%; FMDV antiviral: 1.3%; VACV mCherry inh: -22.6%

What do the screens show for `CC(=O)C1CN(S(=O)(=O)c2ccc(C)cc2)C(c2ccccc2)CC1C` (stereo unspecified)?
HCMV antiviral: -60.4*; VACV Venus inh: -2.9%; FMDV antiviral: 1.9%; VACV mCherry inh: -7.8%

How did O=C(COc1ccc2ccc(=O)oc2c1)NC1CCN(Cc2ccccc2)CC1 do in these assays?
MARV entry inh: -2.5%[46.1 µM]; HCMV antiviral: 0.0; Lassa entry inh: 1.5%[46.1 µM]; VACV Venus inh: -10.3%; FMDV antiviral: -18.8%; VACV mCherry inh: -5.3%

What do the screens show for `CC(C)N1C(=O)C(Cc2nc3ccccc3c(=O)n2-c2ccccc2)c2ccccc21` (stereo unspecified)?
MARV entry inh: -1.6%; HCMV antiviral: -71.6*; Lassa entry inh: inconclusive; VACV Venus inh: -17.1%; FMDV antiviral: -10.9%; VACV mCherry inh: -27.5%

What do the screens show for `O=C(NCCCN1CCc2ccccc2C1)C1CCN(c2nnc(-n3cccc3)s2)CC1`?
MARV entry inh: 14.6µM*; HCMV antiviral: 1.6; Lassa entry inh: 6.0%; VACV Venus inh: -4.8%; FMDV antiviral: -29.8%; VACV mCherry inh: -13.7%

How did Nc1ccccc1N1CCN(C(=O)c2ccccc2)CC1 do in these assays?
MARV entry inh: -13.4%; HCMV antiviral: -21.1; Lassa entry inh: 1.7%; VACV Venus inh: -4.1%; FMDV antiviral: -10.1%; VACV mCherry inh: -11.7%

Results for Cc1cccc(CN2CCc3nc(N4CCN(c5ccccn5)CC4)ncc3C2)c1 ?
HCMV antiviral: inconclusive; Lassa entry inh: -30.0%[46.1 µM]; VACV Venus inh: inconclusive; FMDV antiviral: 14.1µM*; VACV mCherry inh: inconclusive

Results for O=c1cc(O)c2sc(Nc3ccc(Cl)c(F)c3)nc2[nH]1 ?
MARV entry inh: -12.4%[46.1 µM]; HCMV antiviral: -76.5*; Lassa entry inh: -10.0%; VACV Venus inh: 7.9%; FMDV antiviral: -5.4%; VACV mCherry inh: inconclusive

How did CCCCCCCCNC(=S)NCCN1CCCCC1 do in these assays?
MARV entry inh: 14.6µM*; HCMV antiviral: -65.7*; Lassa entry inh: inconclusive; FMDV antiviral: inconclusive

Results for COc1cc2c(C(=O)NCc3ccc4c(c3)OCO4)cn(C)c(=O)c2cc1OC ?
MARV entry inh: 1.7%; HCMV antiviral: 16.0; Lassa entry inh: 0.0%; VACV Venus inh: -7.9%; FMDV antiviral: -2.3%; VACV mCherry inh: inactive

Results for O=C(NCc1ccncc1)c1cnn(-c2nccc(-c3cccs3)n2)c1C1CC1 ?
VACV Venus inh: -4.9%; FMDV antiviral: -1.2%; VACV mCherry inh: -13.2%

What do the screens show for `COc1cccc(C2CC(=O)Nc3cc4c(cc32)OCCO4)c1OC` (stereo unspecified)?
MARV entry inh: inconclusive; HCMV antiviral: -2.1; Lassa entry inh: -27.9%[46.1 µM]; VACV Venus inh: -6.9%[7.34 µM]; FMDV antiviral: 0.0%; VACV mCherry inh: -14.6%[7.34 µM]

What do the screens show for `COc1ccc(CNC(=O)CSc2nnc3c(n2)[nH]c2ccc(F)cc23)cc1`?
MARV entry inh: 4.1%[46.1 µM]; HCMV antiviral: -70.7*; Lassa entry inh: 18.5%; VACV Venus inh: 3.2%; FMDV antiviral: -9.5%; VACV mCherry inh: 21.5%

What do the screens show for `O=C(CCNC(=O)c1ccc(Br)cc1)NC1CCCc2ccccc21` (stereo unspecified)?
MARV entry inh: 2.24µM*; HCMV antiviral: -81.2*; Lassa entry inh: 7.08µM*; VACV Venus inh: 11.0%; FMDV antiviral: -6.1%; VACV mCherry inh: inconclusive

How did Cc1cc(C)c2c(=O)n3c(nc2c1)C(Cc1ccc(O)cc1)NC(=O)c1cc2ccccc2cc1-3 (stereo unspecified) do in these assays?
HCMV antiviral: inconclusive; VACV Venus inh: inconclusive; FMDV antiviral: inconclusive; VACV mCherry inh: -18.7%

How did CC(C)c1ccc(NC(=O)C2CCN(S(=O)(=O)c3cccc4nonc34)CC2)cc1 do in these assays?
MARV entry inh: inconclusive; HCMV antiviral: -11.0; Lassa entry inh: -11.0%[46.1 µM]; VACV Venus inh: -9.8%; FMDV antiviral: -16.1%; VACV mCherry inh: -0.8%

Results for CCC[C@H]1[C@@H](NS(=O)(=O)c2cc(Cl)cc(Cl)c2)CC[C@@]23CCCN2C(=O)CCC[C@@H]13 ?
HCMV antiviral: 1.7

Results for O=C(Nc1ccc(Oc2ccc(NC(=O)Nc3ccc([N+](=O)[O-])cc3)cc2)cc1)Nc1ccc([N+](=O)[O-])cc1 ?
MARV entry inh: -6.4%[46.1 µM]; HCMV antiviral: -95.4*; Lassa entry inh: -24.5%; VACV Venus inh: -10.2%; FMDV antiviral: inconclusive; VACV mCherry inh: inconclusive
